# Results from PMC7862700, “An all-to-all approach to the identification of sequence-specific readers for epigenetic DNA modifications on cytosine”.
# What was measured:
# Assay in all cases: DAPPL (digital affinity profiling via proximity ligation, sequencing); 10 mM Tris-HCl pH 7.5, 50 mM NaCl, 1 mM DTT, 4% glycerol, room temperature, 30 min; GST-TFs on glutathione beads, 16-mer random dsDNA library, 0.1% formaldehyde crosslink after washing; high values mean tight binding
# FLI1 = biological target: T1, FLI1 (Homo sapiens, UniProt Q01543 1-452); details: protein: recombinant; tags: N-terminal GST; dsDNA, one strand shown
# T1 sequence: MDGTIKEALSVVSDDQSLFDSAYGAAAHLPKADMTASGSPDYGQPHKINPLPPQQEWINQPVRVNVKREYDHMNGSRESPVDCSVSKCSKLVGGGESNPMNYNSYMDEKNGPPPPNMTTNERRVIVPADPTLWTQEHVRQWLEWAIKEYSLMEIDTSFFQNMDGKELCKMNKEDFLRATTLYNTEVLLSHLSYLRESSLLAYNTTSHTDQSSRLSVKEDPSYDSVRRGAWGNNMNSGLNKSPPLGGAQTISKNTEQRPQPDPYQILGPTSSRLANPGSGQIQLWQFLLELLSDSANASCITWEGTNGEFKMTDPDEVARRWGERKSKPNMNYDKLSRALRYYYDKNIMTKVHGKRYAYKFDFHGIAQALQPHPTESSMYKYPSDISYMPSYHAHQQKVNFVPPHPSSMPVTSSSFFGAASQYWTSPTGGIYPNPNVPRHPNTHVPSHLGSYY
# Method in brief: (§1)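 Beads coated with glutathione captured GST-fused human transcription factors that had been expressed in yeast, and the factors were then given DNA barcodes and pooled with a tag-only sample. The pools were incubated with 200 nmole of a random double-stranded 16-mer DNA library in Tris/NaCl/DTT/glycerol buffer for 30 min at room temperature, washed, crosslinked with 0.1% formaldehyde and proximity-ligated with BsaI/T4 ligase at 37 °C for 1 h. PCR amplification and Illumina NextSeq500 sequencing came last. Binding signal is each hexamer's read frequency for a factor divided by its frequency for the tag-only sample.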
# ELK1 = biological target: T2, ELK1 (Homo sapiens, UniProt P19419 1-428); details: protein: recombinant; tags: N-terminal GST; dsDNA, one strand shown
# T2 sequence: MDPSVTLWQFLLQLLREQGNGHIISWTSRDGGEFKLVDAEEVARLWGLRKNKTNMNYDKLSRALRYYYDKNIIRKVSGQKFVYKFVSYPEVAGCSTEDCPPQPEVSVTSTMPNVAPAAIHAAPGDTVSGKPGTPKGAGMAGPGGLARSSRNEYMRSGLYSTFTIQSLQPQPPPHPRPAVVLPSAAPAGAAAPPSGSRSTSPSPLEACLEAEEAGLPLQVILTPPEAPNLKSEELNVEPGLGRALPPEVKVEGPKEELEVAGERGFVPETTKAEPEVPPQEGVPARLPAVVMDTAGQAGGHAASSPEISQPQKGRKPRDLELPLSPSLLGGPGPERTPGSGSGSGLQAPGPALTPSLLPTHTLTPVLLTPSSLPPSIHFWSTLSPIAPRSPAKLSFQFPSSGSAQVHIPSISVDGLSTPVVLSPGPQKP
# Method in brief: as §1
# GABPA = biological target: T3, GABPA (Homo sapiens, UniProt Q06546 1-454); details: protein: recombinant; tags: N-terminal GST; dsDNA, one strand shown
# T3 sequence: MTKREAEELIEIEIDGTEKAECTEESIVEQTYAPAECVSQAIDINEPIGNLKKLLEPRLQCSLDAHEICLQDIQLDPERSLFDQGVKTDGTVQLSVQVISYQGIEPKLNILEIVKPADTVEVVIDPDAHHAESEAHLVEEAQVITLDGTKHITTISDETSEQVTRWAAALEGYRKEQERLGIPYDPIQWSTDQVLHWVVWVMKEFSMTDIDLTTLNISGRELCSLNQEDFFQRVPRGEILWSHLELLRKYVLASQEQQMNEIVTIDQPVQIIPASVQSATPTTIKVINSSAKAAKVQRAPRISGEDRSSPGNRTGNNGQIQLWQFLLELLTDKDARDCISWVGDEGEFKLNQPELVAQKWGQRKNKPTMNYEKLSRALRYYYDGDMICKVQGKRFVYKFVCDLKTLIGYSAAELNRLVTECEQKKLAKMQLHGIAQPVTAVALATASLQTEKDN
# Method in brief: as §1
# ERG = biological target: T4, ERG (Homo sapiens, UniProt P11308 1-479); details: protein: recombinant; tags: N-terminal GST; dsDNA, one strand shown
# T4 sequence: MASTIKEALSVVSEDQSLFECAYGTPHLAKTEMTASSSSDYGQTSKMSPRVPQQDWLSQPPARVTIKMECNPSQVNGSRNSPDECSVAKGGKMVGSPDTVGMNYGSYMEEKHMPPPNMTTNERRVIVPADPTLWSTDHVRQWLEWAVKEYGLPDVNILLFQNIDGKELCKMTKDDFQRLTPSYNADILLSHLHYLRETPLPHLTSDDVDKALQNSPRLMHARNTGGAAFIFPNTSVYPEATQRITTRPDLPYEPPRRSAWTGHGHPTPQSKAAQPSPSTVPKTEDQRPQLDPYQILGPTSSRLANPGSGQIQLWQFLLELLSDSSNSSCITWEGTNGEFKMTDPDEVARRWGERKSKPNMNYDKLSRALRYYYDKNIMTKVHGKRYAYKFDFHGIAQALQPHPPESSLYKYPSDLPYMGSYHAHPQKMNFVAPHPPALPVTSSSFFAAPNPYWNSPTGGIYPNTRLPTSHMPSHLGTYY
# Method in brief: as §1
# ELF1 = ELF1 (Homo sapiens, UniProt P32519 1-619); details: protein: recombinant; tags: N-terminal GST; dsDNA, one strand shown
# Sequence of ELF1 (P32519 whole entry): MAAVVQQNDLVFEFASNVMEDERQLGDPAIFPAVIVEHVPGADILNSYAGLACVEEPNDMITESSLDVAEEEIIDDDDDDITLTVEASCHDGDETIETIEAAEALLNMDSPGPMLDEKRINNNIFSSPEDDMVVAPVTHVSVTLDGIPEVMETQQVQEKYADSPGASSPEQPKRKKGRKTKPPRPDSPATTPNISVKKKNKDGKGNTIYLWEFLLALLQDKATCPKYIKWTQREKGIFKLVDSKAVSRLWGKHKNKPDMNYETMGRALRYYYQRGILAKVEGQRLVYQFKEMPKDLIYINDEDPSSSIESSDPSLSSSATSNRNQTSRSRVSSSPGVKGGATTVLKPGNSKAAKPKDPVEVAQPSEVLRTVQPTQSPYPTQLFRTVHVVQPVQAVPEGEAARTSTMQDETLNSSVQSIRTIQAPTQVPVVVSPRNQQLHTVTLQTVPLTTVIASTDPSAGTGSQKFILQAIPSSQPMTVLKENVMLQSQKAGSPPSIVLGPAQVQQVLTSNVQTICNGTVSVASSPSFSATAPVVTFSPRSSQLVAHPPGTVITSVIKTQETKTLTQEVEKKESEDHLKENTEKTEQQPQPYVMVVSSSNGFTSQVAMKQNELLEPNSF
# Method in brief: as §1
# EHF = biological target: T5, EHF (Homo sapiens, UniProt Q9NZC4 1-300); details: protein: recombinant; tags: N-terminal GST; dsDNA, one strand shown
# T5 sequence: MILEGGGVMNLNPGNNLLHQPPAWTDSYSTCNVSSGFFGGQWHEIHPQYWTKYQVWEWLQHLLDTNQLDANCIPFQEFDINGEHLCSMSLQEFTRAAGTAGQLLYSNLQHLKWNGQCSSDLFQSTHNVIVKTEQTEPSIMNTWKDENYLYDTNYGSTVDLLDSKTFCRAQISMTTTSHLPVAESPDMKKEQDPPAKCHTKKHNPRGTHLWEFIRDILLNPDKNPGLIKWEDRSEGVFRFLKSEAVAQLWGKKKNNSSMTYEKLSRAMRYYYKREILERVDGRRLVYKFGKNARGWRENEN
# Method in brief: as §1
# SPI1 = SPI1 (Homo sapiens, UniProt P17947 1-270); details: protein: recombinant; tags: N-terminal GST; dsDNA, one strand shown
# Method in brief: as §1
# SPIB = SPIB (Homo sapiens, UniProt Q01892 1-262); details: protein: recombinant; tags: N-terminal GST; dsDNA, one strand shown
# Sequence of SPIB (Q01892 whole entry): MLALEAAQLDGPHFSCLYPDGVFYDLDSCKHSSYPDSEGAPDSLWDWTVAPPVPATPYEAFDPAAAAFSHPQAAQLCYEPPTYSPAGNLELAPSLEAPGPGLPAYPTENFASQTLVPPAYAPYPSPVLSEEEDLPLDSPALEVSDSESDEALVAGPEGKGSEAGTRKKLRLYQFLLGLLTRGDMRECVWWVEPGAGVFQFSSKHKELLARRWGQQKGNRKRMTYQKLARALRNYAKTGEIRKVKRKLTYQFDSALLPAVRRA
# Method in brief: as §1
# ELK3 = biological target: T6, ELK3 (Homo sapiens, UniProt P41970 1-407); details: protein: recombinant; tags: N-terminal GST; dsDNA, one strand shown
# T6 sequence: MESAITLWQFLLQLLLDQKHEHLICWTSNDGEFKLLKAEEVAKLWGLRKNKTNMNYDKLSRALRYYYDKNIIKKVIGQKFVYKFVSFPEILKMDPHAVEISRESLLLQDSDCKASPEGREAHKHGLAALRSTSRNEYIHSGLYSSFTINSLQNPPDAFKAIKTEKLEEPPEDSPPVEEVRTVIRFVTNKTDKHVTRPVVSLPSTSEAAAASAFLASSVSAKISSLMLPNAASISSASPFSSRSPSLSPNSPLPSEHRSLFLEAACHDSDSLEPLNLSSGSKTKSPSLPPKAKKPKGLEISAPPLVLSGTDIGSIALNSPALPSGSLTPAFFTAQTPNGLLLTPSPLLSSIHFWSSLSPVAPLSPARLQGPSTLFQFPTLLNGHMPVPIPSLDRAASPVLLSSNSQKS
# Method in brief: as §1
# FEV = biological target: T7, FEV (Homo sapiens, UniProt Q99581 1-238); details: protein: recombinant; tags: N-terminal GST; dsDNA, one strand shown
# T7 sequence: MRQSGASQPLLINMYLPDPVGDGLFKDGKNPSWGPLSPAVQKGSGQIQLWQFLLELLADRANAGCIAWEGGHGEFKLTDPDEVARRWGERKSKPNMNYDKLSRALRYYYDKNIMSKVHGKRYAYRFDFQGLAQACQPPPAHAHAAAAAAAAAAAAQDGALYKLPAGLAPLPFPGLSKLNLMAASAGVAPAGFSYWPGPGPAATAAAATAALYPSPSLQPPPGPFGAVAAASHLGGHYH
# Method in brief: as §1
# ETV5 = ETV5 (Homo sapiens, UniProt P41161 1-510); details: protein: recombinant; tags: N-terminal GST; dsDNA, one strand shown
# Sequence of ETV5 (P41161 whole entry): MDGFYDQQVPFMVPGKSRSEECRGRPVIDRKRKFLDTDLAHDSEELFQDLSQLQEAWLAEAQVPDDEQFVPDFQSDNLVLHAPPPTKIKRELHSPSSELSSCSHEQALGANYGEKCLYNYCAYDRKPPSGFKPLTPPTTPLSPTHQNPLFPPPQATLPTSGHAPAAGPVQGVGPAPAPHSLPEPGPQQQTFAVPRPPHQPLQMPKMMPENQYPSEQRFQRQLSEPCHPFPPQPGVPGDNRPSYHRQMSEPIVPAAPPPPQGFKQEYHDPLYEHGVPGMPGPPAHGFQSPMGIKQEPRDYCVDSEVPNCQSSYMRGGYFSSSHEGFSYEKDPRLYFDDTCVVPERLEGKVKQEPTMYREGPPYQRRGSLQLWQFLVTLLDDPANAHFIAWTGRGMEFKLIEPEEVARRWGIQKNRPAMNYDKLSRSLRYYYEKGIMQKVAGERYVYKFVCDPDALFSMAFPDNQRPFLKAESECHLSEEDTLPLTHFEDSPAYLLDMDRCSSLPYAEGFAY
# Method in brief: as §1
# HSF1 = HSF1 (Homo sapiens, UniProt Q00613 1-529); details: protein: recombinant; tags: N-terminal GST; chain copies: 3; dsDNA, one strand shown
# Sequence of HSF1 (Q00613 whole entry): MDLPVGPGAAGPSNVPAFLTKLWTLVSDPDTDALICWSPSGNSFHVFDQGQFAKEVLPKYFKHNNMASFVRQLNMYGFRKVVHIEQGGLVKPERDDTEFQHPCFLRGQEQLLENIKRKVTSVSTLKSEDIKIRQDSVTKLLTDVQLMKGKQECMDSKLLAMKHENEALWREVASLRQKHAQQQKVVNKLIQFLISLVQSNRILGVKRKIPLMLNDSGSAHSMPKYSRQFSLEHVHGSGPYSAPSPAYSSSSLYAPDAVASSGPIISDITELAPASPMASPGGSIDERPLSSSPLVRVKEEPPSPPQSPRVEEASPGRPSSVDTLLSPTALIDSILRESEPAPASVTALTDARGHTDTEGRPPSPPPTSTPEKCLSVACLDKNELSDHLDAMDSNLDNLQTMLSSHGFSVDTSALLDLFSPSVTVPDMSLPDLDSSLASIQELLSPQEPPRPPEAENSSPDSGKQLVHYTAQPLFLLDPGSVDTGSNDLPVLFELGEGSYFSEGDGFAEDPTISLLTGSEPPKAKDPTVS
# Method in brief: as §1
# SPIC = biological target: T8, SPIC (Homo sapiens, UniProt Q8N5J4 1-248); details: protein: recombinant; tags: N-terminal GST; dsDNA, one strand shown
# T8 sequence: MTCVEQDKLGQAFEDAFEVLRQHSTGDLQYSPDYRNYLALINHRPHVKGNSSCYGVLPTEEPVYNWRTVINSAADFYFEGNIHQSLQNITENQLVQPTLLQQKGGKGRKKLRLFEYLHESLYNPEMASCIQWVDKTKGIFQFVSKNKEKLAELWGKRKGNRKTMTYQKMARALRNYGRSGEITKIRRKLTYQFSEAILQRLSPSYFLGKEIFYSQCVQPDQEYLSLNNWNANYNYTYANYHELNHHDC
# Method in brief: as §1
# ELF4 = ELF4 (Homo sapiens, UniProt Q99607 1-663); details: protein: recombinant; tags: N-terminal GST; dsDNA, one strand shown
# Sequence of ELF4 (Q99607 whole entry): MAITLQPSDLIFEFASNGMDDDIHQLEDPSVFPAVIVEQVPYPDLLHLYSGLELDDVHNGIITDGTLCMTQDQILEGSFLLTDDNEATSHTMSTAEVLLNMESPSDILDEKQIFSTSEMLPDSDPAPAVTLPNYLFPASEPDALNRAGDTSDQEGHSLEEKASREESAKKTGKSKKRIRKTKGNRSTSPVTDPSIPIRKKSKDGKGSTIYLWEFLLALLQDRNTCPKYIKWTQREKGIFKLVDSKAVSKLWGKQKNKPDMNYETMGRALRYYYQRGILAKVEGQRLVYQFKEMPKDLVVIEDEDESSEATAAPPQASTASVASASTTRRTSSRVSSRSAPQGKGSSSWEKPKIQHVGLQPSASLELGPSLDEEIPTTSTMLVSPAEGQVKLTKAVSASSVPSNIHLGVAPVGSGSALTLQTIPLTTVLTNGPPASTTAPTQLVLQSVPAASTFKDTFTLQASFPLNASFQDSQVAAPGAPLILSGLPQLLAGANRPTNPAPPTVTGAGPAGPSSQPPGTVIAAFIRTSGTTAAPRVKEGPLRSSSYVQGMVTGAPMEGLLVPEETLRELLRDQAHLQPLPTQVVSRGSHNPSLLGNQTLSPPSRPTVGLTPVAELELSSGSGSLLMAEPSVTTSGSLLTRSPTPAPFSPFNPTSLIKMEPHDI
# Method in brief: as §1
# ELK4 = biological target: T9, ELK4 (Homo sapiens, UniProt P28324-2 1-405); details: protein: recombinant; tags: N-terminal GST; dsDNA, one strand shown
# T9 sequence: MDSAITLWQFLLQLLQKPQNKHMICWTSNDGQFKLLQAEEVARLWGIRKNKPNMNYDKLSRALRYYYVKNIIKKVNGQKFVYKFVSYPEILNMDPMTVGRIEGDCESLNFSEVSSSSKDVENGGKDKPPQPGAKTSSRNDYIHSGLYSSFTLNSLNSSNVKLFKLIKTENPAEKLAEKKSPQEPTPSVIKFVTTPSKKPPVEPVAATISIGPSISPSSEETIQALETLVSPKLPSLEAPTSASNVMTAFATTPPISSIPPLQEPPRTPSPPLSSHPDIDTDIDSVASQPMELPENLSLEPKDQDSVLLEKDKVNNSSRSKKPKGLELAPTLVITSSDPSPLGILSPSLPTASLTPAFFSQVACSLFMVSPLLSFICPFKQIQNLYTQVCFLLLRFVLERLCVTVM
# Method in brief: as §1
# ETV2 = biological target: T10, ETV2 (Homo sapiens, UniProt O00321 1-342); details: protein: recombinant; tags: N-terminal GST; dsDNA, one strand shown
# T10 sequence: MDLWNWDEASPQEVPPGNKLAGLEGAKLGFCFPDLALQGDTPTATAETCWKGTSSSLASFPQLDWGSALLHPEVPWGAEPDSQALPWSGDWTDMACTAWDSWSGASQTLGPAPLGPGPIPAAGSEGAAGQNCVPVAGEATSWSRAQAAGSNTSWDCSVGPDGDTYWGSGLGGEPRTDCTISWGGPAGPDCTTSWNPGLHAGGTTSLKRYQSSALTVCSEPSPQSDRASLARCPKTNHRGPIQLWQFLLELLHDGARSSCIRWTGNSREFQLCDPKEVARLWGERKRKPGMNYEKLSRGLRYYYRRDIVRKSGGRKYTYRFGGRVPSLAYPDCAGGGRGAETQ
# Method in brief: as §1
# ELF3 = biological target: T11, ELF3 (Homo sapiens, UniProt P78545 1-371); details: protein: recombinant; tags: N-terminal GST; dsDNA, one strand shown
# T11 sequence: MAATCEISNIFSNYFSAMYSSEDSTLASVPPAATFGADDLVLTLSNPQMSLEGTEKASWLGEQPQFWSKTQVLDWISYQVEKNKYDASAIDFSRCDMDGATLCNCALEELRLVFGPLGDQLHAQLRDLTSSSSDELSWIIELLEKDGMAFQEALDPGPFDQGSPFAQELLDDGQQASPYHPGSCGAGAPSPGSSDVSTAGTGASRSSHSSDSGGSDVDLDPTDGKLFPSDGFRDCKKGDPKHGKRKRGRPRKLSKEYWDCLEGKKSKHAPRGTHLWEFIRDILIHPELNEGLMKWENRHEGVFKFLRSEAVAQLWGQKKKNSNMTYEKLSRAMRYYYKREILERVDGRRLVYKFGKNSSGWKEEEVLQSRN
# Method in brief: as §1
# CRX = CRX (Homo sapiens, UniProt O43186 1-299); details: protein: recombinant; tags: N-terminal GST; dsDNA, one strand shown
# Sequence of CRX (O43186 whole entry): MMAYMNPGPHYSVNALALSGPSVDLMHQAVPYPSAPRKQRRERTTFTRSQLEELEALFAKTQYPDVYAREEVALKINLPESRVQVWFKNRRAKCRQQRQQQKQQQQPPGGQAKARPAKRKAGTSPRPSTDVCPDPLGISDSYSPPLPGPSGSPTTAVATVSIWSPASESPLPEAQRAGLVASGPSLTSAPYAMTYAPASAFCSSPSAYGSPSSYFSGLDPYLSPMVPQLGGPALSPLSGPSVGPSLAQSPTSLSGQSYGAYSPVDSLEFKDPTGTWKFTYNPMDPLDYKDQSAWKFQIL
# Method in brief: as §1
# ETV1 = ETV1 (Homo sapiens, UniProt P50549 1-477); details: protein: recombinant; tags: N-terminal GST; dsDNA, one strand shown
# Sequence of ETV1 (P50549 whole entry): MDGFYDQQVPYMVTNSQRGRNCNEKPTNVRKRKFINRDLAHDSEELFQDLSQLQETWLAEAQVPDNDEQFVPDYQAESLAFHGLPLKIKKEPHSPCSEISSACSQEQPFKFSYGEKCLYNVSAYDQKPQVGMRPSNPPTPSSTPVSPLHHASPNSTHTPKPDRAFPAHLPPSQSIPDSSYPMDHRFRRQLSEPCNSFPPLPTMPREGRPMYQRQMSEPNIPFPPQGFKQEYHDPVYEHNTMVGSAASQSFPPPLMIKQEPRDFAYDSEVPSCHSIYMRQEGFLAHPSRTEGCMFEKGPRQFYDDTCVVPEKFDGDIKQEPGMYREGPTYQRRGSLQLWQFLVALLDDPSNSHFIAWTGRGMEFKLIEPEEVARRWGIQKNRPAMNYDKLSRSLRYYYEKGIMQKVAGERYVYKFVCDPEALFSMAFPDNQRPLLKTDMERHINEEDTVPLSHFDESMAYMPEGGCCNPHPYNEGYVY
# Method in brief: as §1
sequence,measurement,setting,value
ATTTAT,binding signal,FLI1,"1.41 fold enrichment (6-mer frequency, TF over GST control)"
same,binding signal,ELK1,"1.48 fold enrichment (6-mer frequency, TF over GST control)"
same,binding signal,GABPA,"1.35 fold enrichment (6-mer frequency, TF over GST control)"
same,binding signal,ERG,"1.33 fold enrichment (6-mer frequency, TF over GST control)"
same,binding signal,ELF1,"1.32 fold enrichment (6-mer frequency, TF over GST control)"
same,binding signal,EHF,"1.45 fold enrichment (6-mer frequency, TF over GST control)"
same,binding signal,SPI1,"1.43 fold enrichment (6-mer frequency, TF over GST control)"
same,binding signal,SPIB,"1.46 fold enrichment (6-mer frequency, TF over GST control)"
same,binding signal,ELK3,"1.49 fold enrichment (6-mer frequency, TF over GST control)"
same,binding signal,FEV,"1.34 fold enrichment (6-mer frequency, TF over GST control)"
same,binding signal,ETV5,"1.41 fold enrichment (6-mer frequency, TF over GST control)"
same,binding signal,HSF1,"1.68 fold enrichment (6-mer frequency, TF over GST control)"
same,binding signal,SPIC,"1.49 fold enrichment (6-mer frequency, TF over GST control)"
same,binding signal,ELF4,"1.35 fold enrichment (6-mer frequency, TF over GST control)"
same,binding signal,ELK4,"1.53 fold enrichment (6-mer frequency, TF over GST control)"
same,binding signal,ETV2,"1.44 fold enrichment (6-mer frequency, TF over GST control)"
same,binding signal,ELF3,"1.46 fold enrichment (6-mer frequency, TF over GST control)"
same,binding signal,CRX,"2.19 fold enrichment (6-mer frequency, TF over GST control)"
same,binding signal,ETV1,"1.43 fold enrichment (6-mer frequency, TF over GST control)"
